Test results published in PubChem BioAssay AID1850 (Southern Research Specialized Biocontainment Screening …, 2009).
The whole screen tested about 310,000 compounds, of which about 1,000 (0.32%) were called active. These entries were drawn from the full list. Results with a measured potency or affinity are listed apart. Values without a mark were called inactive. The rule behind the calls is not given here.

Experiment: PhoP regulon inhibitors, Salmonella typhi PhoP promoter GFP reporter, confirmatory (AID 1850);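 note: 0% = induced wells with vehicle and 100% = uninduced wells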
Conditions: fluorescence, 4 h, at 50 µM, stronger effect = higher value

Structure (SMILES)	inhibition
Nc1nonc1C(=O)N/N=C/c1ccc([N+](=O)[O-])o1	-4.72%
Cc1nonc1C(=O)N/N=C/c1cccc(O)c1	-9.29%
Cc1ccc(NC(=O)CCC(=O)N/N=C/c2ccc([N+](=O)[O-])o2)cc1C	-0.54%
CCCOc1ccc(CCC(=O)N/N=C/c2ccc([N+](=O)[O-])o2)cc1	3.44%
O=C(CSc1ccc(Cl)cc1)N/N=C/c1ccc([N+](=O)[O-])o1	-1.14%
CCCCCC(=O)N/N=C/c1ccc([N+](=O)[O-])o1	17.1%
Cc1nonc1C(=O)N/N=C/c1ccc(O)c(O)c1	-18.7%
Cc1cc(C(=O)N/N=C/c2ccc([N+](=O)[O-])o2)c(C)o1	-1.11%
COc1ccccc1C(=O)N1CCc2ccccc21	-2.54%
COCCN(C(=S)Nc1cc(C)cc(C)c1)C(C)c1cccnc1 (stereo not given)	-6.47%
O=C1c2ccccc2C(=O)N1OCc1ccccc1	-23.3%
COc1ccc(N(C)C(=O)CCC(=O)Nc2ccc3nc(N4CCOCC4)cc(C)c3c2)c(OC)c1	-10.9%
CC(C)c1ccccc1OCC(=O)Nc1ccc2[nH]ncc2c1	-2.28%
O=C1CC(c2ccccc2Cl)CC(O)=C1C=Nc1ccccc1 (stereo not given)	-11%
O=C(CCN1CCN(c2ccccc2)CC1)N/N=C/c1ccccc1O	-12.1%
CC(=O)Nc1ccc(/C=N/NC(=O)CCN2CCN(c3ccccc3)CC2)cc1	3.88%
Cc1nc2ccccn2c1C(=O)N/N=C/c1ccccc1[N+](=O)[O-]	5.76%
O=C(CNc1cccc([N+](=O)[O-])c1)N/N=C/c1ccc([N+](=O)[O-])o1	17.3%
O=C(Cc1ccccc1)N/N=C/c1ccc(-c2ccc([N+](=O)[O-])cc2)o1	-11.9%
O=C(COc1ccccc1)N/N=C/c1ccc([N+](=O)[O-])o1	3.11%

Structure (SMILES)	inhibition
Cc1nc2ccccn2c1C(=O)N/N=C/c1ccc([N+](=O)[O-])cc1	2.94%
Cc1cc(C)cc(OCC(=O)N/N=C/c2ccc([N+](=O)[O-])o2)c1	-6.8%
COc1cc(Nc2nc3ccccc3nc2NS(=O)(=O)c2ccc([N+](=O)[O-])cc2)cc(OC)c1OC	6.03%
CN(Cc1ccccc1)CC(O)COc1ccc(CNCCc2cccnc2)cc1 (stereo not given)	9.53%
Cc1ncc(CCl)c2c1OC(C)(C)OC2	5.02%
COc1ccc(NC(=O)NCc2cccnc2)c(OC)c1	-7.58%
O=C(Cc1ccccc1)Nc1nccs1	-0.57%
Cc1cc(OC(C)C(=O)N2C[C@H]3C[C@@H](C2)c2cccc(=O)n2C3)c2c(C)c(C)c(=O)oc2c1 (stereo not given in full)	-6.28%
CC(C)Cc1nnc(NC(=O)CCC(=O)N2CCN(c3ccccn3)CC2)s1	-13%
O=[N+]([O-])c1cccnc1NCCc1c[nH]c2ccccc12	-3.53%
Cc1cc(NC(=O)CSCC(=O)N2CCN(c3cccc(C(F)(F)F)c3)CC2)no1	6.28%
O=C(N/N=C/c1ccc([N+](=O)[O-])o1)c1ccc2c(c1)OCO2	3.54%
O=C(N/N=C/C=C/c1ccc([N+](=O)[O-])cc1)c1cccs1	6.74%
O=C(N/N=C/C=C/c1ccccc1[N+](=O)[O-])c1cccs1	-2.89%
O=C(CN1CCCCCCC1)N/N=C/c1ccc([N+](=O)[O-])o1	8.07%
C/C(=N/NC(=O)C(O)(c1ccccc1)c1ccccc1)c1ccc([N+](=O)[O-])o1	-14%
CCOC(=O)N/N=C(\C)c1ccc(C)o1	-8.47%
CCCC(=O)Nc1ccc(C(=O)N/N=C/c2ccc([N+](=O)[O-])o2)cc1	14.4%
NC(=O)N/N=C/c1ccc([N+](=O)[O-])o1	1.06%
COc1ccc(C2C(C(C)=O)=C(O)C(=O)N2Cc2ccccc2)c(OC)c1 (stereo not given)	-1.09%

Structure (SMILES)	inhibition
Cc1ccc([C@@H]2[C@@H]3C(=O)N(C)C(=O)[C@@H]3[C@]3(Cc4ccccc4)C(=O)N(Cc4ccccn4)CC(=O)N23)o1	5.99%
COc1ccccc1N1CCN(C2CCCN(C(=O)c3cc(C4CC4)on3)C2)CC1 (stereo not given)	-1.91%
O=C(C[n+]1cc(-c2ccccc2)n2c1CCCCC2)c1ccc(Br)cc1	-5.28%
CCOC(=O)N1CCN(C(=O)c2cn(CC)c3ccc(S(=O)(=O)N4CC(C)CC(C)C4)cc3c2=O)CC1 (stereo not given)	-8.02%
O=C(COC(=O)CCN=C1NS(=O)(=O)c2ccccc21)NC1CCCCCCC1	2.68%
COc1cccc(NC(=S)NC(=O)Cc2ccc(Cl)cc2)c1	-3.77%
CCOC(=O)N/N=C/c1ccc(C)o1	-0.31%
COC(=O)N/N=C/c1ccc([N+](=O)[O-])o1	10.7%
Cc1ccc2c(c1)C(=O)CC(O)(C(F)(F)F)O2 (stereo not given)	-10.7%
O=C(Nc1ccccc1)c1ccc(OC(=O)c2cc3ccccc3o2)cc1	1.84%
COc1ccc(OC(=O)c2cc3ccccc3o2)cc1	3.29%
CC(=O)Nc1cccc(C(=O)Nc2cccnc2)c1	5.55%
CC(=O)OCC1OC(n2cc(F)c(=O)[nH]c2=O)C(OC(C)=O)C1OC(C)=O (stereo not given)	-1.38%
Nc1cn(C2OC(CO)C(O)C2O)c(=O)[nH]c1=O (stereo not given)	5.11%
COc1ccccc1N1CCN(c2ccc(Cl)nn2)CC1	8.78%
Cc1ccc(C(=O)N/C(=C\c2ccccc2)C(=O)NCCCn2ccnc2)cc1	-1.23%
NCCCC[C@H]1CN=C(N)N1CCC12CC3CC(CC(C3)C1)C2	27.2%
NC1=NC[C@@H](Cc2ccc(O)cc2)N1CCC12CC3CC(CC(C3)C1)C2	-4.88%
NC1=NC[C@@H](Cc2ccc(O)cc2)N1CCc1cccc2ccccc12	-7.1%
NC1=NC[C@H](Cc2ccc(O)cc2)N1CCc1cccc(F)c1	-13.5%
